Assay [1] can be described thus: Nuclear factor erythroid 2-related factor 2/antioxidant responsive element (Nrf2/ARE) small molecule agonists: qHTS cell viability counter screen in human keratinocytes (AID 1919968; active = well fitted curve in the direction sought with a large enough effect in the repeat runs; an effect the other way counts as inactive or inconclusive; also: nearly all actives have a fitted effect of over 55% in size; also: potency is read from the fitted curve at half-maximal effect). In short, it runs like this:
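Seed 1,500 KeratinoSens cells per well, then incubate 5 h at 37 C/5% CO2. Add compounds in DMSO and incubate 23 h. Add CellTiter-Fluor, wait 1 h and read fluorescence.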
(In general: In qHTS, concentration-response curves come from the screen itself.)

A short description of assay [2]: Nuclear factor erythroid 2-related factor 2/antioxidant responsive element (Nrf2/ARE) small molecule agonists: luciferase reporter gene qHTS assay in human keratinocytes (AID 1919969). Also: nearly all actives have a fitted effect of over 35% in size. Also: potency is read from the fitted curve at half-maximal effect. A general note: Reporter assays use an easily measured gene product as a stand-in for the process of interest.
Assay [3] concerns the target Gonadotropin-releasing hormone receptor (Homo sapiens) (UniProt P30968). The assay can be described thus: Human gonadotropin-releasing hormone receptor (GnRHR) small molecule agonists, calcium flux assay in GnRHR-HEK293 cells (AID 1920063). Also: nearly all actives have a fitted effect of over 35% in size. The method in brief: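 Cells: HEK293 stably expressing human GnRHR. Steps: overnight (18 h) culture, 1 h calcium dye loading at 37 C, compound addition, kinetic fluorescence read at 480/540 nm. Each compound tested at 15 concentrations in triplicate.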
For orientation: A change in cytosolic calcium serves as a functional read-out for many receptors and channels.

In assay [4] the target is KiSS-1 receptor (Homo sapiens) (UniProt Q969F8). The assay can be described thus: Human kisspeptin (KISS1R) small molecule agonists, calcium flux assay in KISS1R-HEK293 cells (AID 1920064; active = well fitted curve in the direction sought with a large enough effect in the repeat runs; an effect the other way counts as inactive or inconclusive). The method in brief: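 Cells plated and incubated 18 h; dye added, 1 h at 37 C; compounds in DMSO pinned in; signal read at 480/540 nm every second for 3 min. Each compound tested at 15 concentrations in triplicate.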
KiSS-1 receptor (Homo sapiens), sequence (Q969F8 whole entry, looked up): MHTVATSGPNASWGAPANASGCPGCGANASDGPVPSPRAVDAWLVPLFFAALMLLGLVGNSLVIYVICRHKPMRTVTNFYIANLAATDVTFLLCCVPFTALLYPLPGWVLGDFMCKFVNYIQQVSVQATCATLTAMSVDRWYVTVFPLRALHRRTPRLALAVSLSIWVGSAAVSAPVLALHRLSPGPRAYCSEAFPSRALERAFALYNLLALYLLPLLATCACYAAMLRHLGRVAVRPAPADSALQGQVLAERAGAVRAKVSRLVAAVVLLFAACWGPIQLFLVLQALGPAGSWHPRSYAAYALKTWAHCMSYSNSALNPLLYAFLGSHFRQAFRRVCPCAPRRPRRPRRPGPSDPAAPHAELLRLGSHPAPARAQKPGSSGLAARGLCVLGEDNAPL

The nature of assay [5]: G protein-coupled receptor (GPCR) small molecule agonists, calcium flux assay: HEK293 wild type cell line counter screen (AID 1920065). The method in brief:
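Counter-screen of the Tox21 10K library for non-specific calcium release: dye-loaded cells received compounds in DMSO and were monitored by kinetic fluorescence (480/540 nm, 3 min). Fifteen concentrations, run in triplicate.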

The nature of assay [6]: p53 small molecule agonists, cell-based qHTS assay with human liver microsomes: qHTS cell viability counter screen (AID 1963579). Also: nearly all actives have a fitted effect of over 45% in size. Also: potency is read from the fitted curve at half-maximal effect. In short, it runs like this: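 Metabolic activation used human liver microsomes and NADPH, both 0.5 mg/mL final, over 16 hours at 37 C on p53RE-bla cells (4,000/well). Cytotoxicity measured by CellTiter-Glo luminescence, 30 min at room temperature.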

Assay [7] is described as follows: p53 small molecule agonists, cell-based qHTS assay with rat liver microsomes: qHTS cell viability counter screen (AID 1963580). Also: nearly all actives have a fitted effect of over 45% in size. Also: potency is read from the fitted curve at half-maximal effect. In short, it runs like this: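 p53RE-bla HCT-116 cells (4,000/well) rested 5 h at 37 C, then given Tox21 compounds in DMSO with rat liver microsomes (0.5 mg/mL final) plus NADPH (0.5 mg/mL final) for 16 h at 37 C. Viability read by CellTiter-Glo luminescence after 30 min at room temperature.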

Assay [8] in a line: p53 small molecule agonists, cell-based qHTS assay: qHTS cell viability counter screen (AID 1963581). Also: nearly all actives have a fitted effect of over 45% in size. The method in brief: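 Cells: HCT-116 with p53 response element-driven beta-lactamase. Treatment: 16 h, 37 C, compounds in DMSO. Read: CellTiter-Glo luminescence after 30 min RT.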
Assay [9] can be described thus: p53 small molecule agonists, cell-based qHTS assay (AID 1963582; active = well fitted activation curve with a large enough effect in the signal ratio in the repeat runs, not every such curve was filed as active; the % refers to the signal ratio). The method in brief: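 Quantitative HTS in p53RE-bla cells: after a 5 h settling period, compounds delivered in DMSO were left on cells for 16 h at 37 C, and reporter induction was measured as fluorescence following 2 h substrate loading.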
Assay [10] is described as follows: cAMP Responsive Elements (CRE) small molecule agonists, cell-based qHTS assay (AID 1963590). In short, it runs like this:
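Agonist mode qHTS in CRE-bla HEK 293T cells: compounds dosed from DMSO for 3 h at 37 C/5% CO2, followed by LiveBLAzer B/G FRET substrate for 2 h at room temperature.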

Assay [11] in a line: cAMP Responsive Elements (CRE) small molecule antagonists, cell-based qHTS assay (AID 1963591; active = well fitted inhibition curve with a large enough effect in the signal ratio in the repeat runs, not every such curve was filed as active; the % refers to the signal ratio). The method in brief: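 Antagonist mode: test compounds are co-incubated with the adenylyl cyclase activator NKH477 (0.25 uM final) on CRE-bla HEK293T cells for 3 h at 37 °C, followed by LiveBLAzer substrate loading.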
The target of assay [12] is Beta-2 adrenergic receptor (Homo sapiens) (UniProt P07550). The assay can be described thus: Adrenergic beta2 receptor (ADRB2) small molecule antagonists, cell-based qHTS assay (AID 1963592). Also: series mostly up to about 92 µM; nearly all actives have a fitted effect of over 50% in size. The method in brief: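 Cells (CHO, stable ADRB2 overexpression) incubated 18-20hr at 37C; compounds added from DMSO; agonist mix (1nM isoproterenol, 100uM IBMX, 25uM Ro-20-1724) added; 0.5hr RT; d2-cAMP and anti-cAMP-cryptate added; 1hr RT; 665/615 nm read.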
Beta-2 adrenergic receptor (Homo sapiens), sequence (P07550 whole entry, looked up): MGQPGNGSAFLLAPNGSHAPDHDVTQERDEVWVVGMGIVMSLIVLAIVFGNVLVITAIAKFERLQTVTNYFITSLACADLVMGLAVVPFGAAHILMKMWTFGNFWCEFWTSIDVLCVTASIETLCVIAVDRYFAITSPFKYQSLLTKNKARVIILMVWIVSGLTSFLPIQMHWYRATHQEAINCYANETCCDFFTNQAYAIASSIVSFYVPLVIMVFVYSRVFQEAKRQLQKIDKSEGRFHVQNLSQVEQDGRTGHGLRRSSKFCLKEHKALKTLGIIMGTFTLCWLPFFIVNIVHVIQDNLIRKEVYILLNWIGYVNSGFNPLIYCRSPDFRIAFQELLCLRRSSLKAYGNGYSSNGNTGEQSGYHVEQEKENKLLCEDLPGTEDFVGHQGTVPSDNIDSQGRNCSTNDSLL

For assay [13] the target is unchanged. Nature of the assay: Adrenergic beta2 receptor (ADRB2) small molecule agonists, cell-based qHTS assay (AID 1963593).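 Also: CHO cells stably overexpressing human ADRB2.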 The method in brief: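 CHO cells stably over-expressing ADRB2 were plated overnight at 37C, then dosed with compounds plus a stimulation mix containing 100uM IBMX and 25uM Ro-20-1724 for 0.5hr at room temperature. cAMP was measured by HTRF competition, 1hr.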

For assay [14], the target named is D(2) dopamine receptor (Homo sapiens) (UniProt P14416). Nature of the assay: Dopamine D2 receptor (DRD2) small molecule agonists, cell-based qHTS assay (AID 1963594). Also: nearly all actives have a fitted effect of over 35% in size. The method in brief:
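HEK293 cells stably expressing DRD2 were cultured 24 h at 37 C, then given Ro20-1724 (0.1 mM final) and compounds for 10 min at room temperature. NKH477 (200nM) was then added for 30 min. cAMP was read by HTRF.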

Assay [15] shares this target. Nature of the assay: Dopamine D2 receptor (DRD2) small molecule antagonists, cell-based qHTS assay (AID 1963595; active = well fitted inhibition curve with a large enough effect in the signal ratio in the repeat runs, with a control signal flat; the % refers to the signal ratio). In short, it runs like this:
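DRD2-HEK293; 0.1 mM Ro20-1724; cpd 10 min RT; NKH477 200 nM + quinpirole 12 nM, 30 min RT; HTRF cAMP (cAMP-d2/anti-cAMP cryptate), 665/620 nm ratio after 1 h.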

The target in assay [16] is 5-hydroxytryptamine receptor 2A (Homo sapiens) (UniProt P28223). The assay can be described thus: 5-hydroxytryptamine receptor 2A (HTR2A) small molecule antagonists, cell-based qHTS assay (AID 1963586). Also: nearly all actives have a fitted effect of over 45% in size. In short, it runs like this: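 Antagonist-mode intracellular calcium assay: DOI (4 nM) added after 5 min compound pre-incubation at room temperature to dye-loaded HTR2A-CHO cells. Fluorescence followed for 3 min, sampled every second.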
5-hydroxytryptamine receptor 2A (Homo sapiens), sequence (P28223 whole entry, looked up): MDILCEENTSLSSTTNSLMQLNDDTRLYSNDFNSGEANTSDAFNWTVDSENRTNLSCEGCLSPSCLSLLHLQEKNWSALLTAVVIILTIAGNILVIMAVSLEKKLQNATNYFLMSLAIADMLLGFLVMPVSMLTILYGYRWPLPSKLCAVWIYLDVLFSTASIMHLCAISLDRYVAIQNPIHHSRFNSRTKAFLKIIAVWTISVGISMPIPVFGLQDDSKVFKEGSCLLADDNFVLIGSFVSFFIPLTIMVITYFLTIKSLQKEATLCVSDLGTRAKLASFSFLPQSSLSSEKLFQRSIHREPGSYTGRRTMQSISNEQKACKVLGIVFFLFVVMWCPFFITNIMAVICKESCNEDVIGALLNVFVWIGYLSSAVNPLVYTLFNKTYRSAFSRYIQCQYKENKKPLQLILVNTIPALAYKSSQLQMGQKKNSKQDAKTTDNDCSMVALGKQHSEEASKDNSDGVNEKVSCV

The target is the same in assay [17]. The assay can be described thus: 5-hydroxytryptamine receptor 2A (HTR2A) small molecule agonists, cell-based qHTS assay (AID 1963587). Also: nearly all actives have a fitted effect of over 30% in size. The method in brief: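 HTR2A-CHO cells, plated 18 h at 37 C/5% CO2, dye-loaded 1 h at 37 C; compounds in DMSO added by pin tool (agonist mode). Intracellular calcium flux read as kinetic fluorescence on FDSS over 2 min at 1 s intervals.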

The target in assay [18] is Muscarinic acetylcholine receptor M1 (Homo sapiens) (UniProt P11229). The assay can be described thus: Cholinergic receptor muscarinic 1 (CHRM1) small molecule antagonists, cell-based qHTS assay (AID 1963588). Also: nearly all actives have a fitted effect of over 40% in size. The method in brief: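 CHRM1-CHO calcium-flux assay, antagonist mode. Cells were seeded 18 h, dye-loaded 1 h at 37 C and given compound for 5 min at RT, then acetylcholine was added at 50nM. FDSS fluorescence was read 3 min; 15 concentrations, three runs.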
Muscarinic acetylcholine receptor M1 (Homo sapiens), sequence (P11229 whole entry, looked up): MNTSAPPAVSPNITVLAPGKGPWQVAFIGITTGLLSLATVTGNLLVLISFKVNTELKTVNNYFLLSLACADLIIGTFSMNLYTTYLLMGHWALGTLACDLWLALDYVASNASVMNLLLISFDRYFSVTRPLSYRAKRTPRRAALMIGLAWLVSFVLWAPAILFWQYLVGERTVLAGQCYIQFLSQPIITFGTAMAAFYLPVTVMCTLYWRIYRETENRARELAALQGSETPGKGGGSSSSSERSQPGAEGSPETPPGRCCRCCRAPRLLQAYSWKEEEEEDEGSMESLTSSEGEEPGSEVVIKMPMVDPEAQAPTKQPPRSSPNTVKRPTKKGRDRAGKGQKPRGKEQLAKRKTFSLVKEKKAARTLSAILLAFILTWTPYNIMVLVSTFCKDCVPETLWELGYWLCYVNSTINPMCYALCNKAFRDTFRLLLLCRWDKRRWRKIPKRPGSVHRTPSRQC

For assay [19] the target is unchanged. Nature of the assay: Cholinergic receptor muscarinic 1 (CHRM1) small molecule agonists, cell-based qHTS assay (AID 1963589). Also: nearly all actives have a fitted effect of over 35% in size. In short, it runs like this: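 Agonist-mode qHTS in CHO cells stably carrying human muscarinic M1. Intracellular calcium is tracked by fluorescence every second after compound transfer; each compound runs at 15 concentrations in three independent runs.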

Assay [20] can be described thus: p53 small molecule agonists, cell-based qHTS assay with human liver microsomes (AID 1963577).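 Also: p53 response element beta-lactamase reporter cells with liver microsomes plus NADPH.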 In short, it runs like this: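 With metabolic activation: human liver microsomes (0.5 mg/mL final) plus NADPH (0.5 mg/mL final) added alongside compounds to p53RE-bla cells; 16 h 37 C exposure; beta-lactamase read by LiveBLAzer fluorescence.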

Drawing on PubChem BioAssay (Tox21), this text covers Potency for seven compounds.

Several values for one entry are separate records, joined by “and”; a condition that tells them apart may be missing. Equal entries are not always repeated. Records with an inconclusive call do not appear. More than one record can exist for a structure, and the calls need not agree. Activity calls are given as the source filed them. Unless noted, calls follow the shape of the full dose curve.

Gonadotropin-releasing hormone receptor (Homo sapiens), sequence (P30968 whole entry, looked up): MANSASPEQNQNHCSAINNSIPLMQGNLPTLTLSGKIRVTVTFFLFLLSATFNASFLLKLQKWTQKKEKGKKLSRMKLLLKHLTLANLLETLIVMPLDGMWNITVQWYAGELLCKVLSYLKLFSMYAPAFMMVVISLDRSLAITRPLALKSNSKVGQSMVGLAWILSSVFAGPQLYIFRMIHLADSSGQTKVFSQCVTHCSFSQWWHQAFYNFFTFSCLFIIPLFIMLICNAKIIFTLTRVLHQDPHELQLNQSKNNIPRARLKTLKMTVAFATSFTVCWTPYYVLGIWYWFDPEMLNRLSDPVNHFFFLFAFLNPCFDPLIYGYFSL
D(2) dopamine receptor (Homo sapiens), sequence (P14416 whole entry, looked up): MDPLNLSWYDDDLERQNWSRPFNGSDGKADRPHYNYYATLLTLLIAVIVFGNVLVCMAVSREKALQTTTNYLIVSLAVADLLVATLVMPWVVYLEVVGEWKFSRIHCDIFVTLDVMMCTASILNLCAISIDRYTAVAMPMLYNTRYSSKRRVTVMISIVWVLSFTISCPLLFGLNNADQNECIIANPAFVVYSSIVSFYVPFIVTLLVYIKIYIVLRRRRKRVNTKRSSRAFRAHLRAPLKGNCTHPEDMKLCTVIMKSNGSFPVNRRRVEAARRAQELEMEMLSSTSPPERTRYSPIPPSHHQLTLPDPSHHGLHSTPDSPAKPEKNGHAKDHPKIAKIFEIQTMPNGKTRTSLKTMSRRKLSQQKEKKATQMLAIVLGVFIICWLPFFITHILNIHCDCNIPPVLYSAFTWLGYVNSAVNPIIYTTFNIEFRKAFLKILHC

Regarding `COC(=O)c1ccccc1O`, the Potency result in assay [1], in assay [3], in [4], in assay [5], in assay [6] and in assay [7] was “inactive” in each case. Further, the Potency entry in assay [8], in [9], in assay [10], in assay [11], in assay [12] and in [13] was “inactive” in each case. Besides, the Potency result in assay [14] and in assay [15] was “inactive” throughout. Moreover, the Potency in assay [2] was 68.7 µM (active) and inactive.
As for `CC(=O)C(=O)O`, the Potency result in assay [1], in assay [2], in assay [3], in [4], in assay [5] and in assay [6] was “inactive” in each case. Moreover, the Potency entry in [7], in assay [8], in [9], in assay [16], in [17] and in assay [18] was “inactive” in each case. The Potency result in [19], in assay [10], in assay [11], in [12], in [13] and in assay [14] was “inactive” throughout. Further, the Potency entry in [15] is “inactive”.
Consider `CC(O)CO` (centres undefined), for which the Potency result in assay [1], in assay [2], in assay [3], in assay [4], in [5] and in assay [20] was “inactive” in each case. Besides, the Potency entry in assay [6], in assay [7], in [8], in assay [9], in [10] and in assay [11] was “inactive” throughout. Moreover, the Potency result in [12], in assay [13], in assay [14] and in assay [15] was “inactive” in each case.
Turning to `CC(C)CC(=O)CC(C)CC(C)C` (centres undefined), the Potency result in assay [1], in assay [2], in assay [3], in assay [4], in assay [5] and in [6] was “inactive” in each case. For the same compound, the Potency entry in assay [7], in assay [8], in [9], in [16], in assay [17] and in assay [18] was “inactive” in each case. For the same compound, the Potency result in assay [19], in [10], in [11], in assay [12], in assay [14] and in assay [15] was “inactive” each time.
`Oc1ccc(Cc2ccccc2O)cc1`: the Potency result in [1], in assay [2], in assay [3], in assay [4], in [5] and in assay [20] was “inactive” each time. The Potency result in assay [8], in assay [9], in [16], in assay [17], in assay [18] and in [19] was “inactive” in each case. In addition, the Potency result in [10], in [11], in assay [12], in [13], in [14] and in [15] was “inactive” in each case. Also, the Potency in assay [7] was 36.8 µM (active) and inactive.
In the case of `CCCCC/C=C\C/C=C\CCCCCCCC(=O)OC`, the Potency result in assay [1], in assay [3], in assay [4], in assay [5], in assay [7] and in assay [8] was “inactive” throughout. Also, the Potency entry in assay [9], in [16], in assay [17], in assay [18], in assay [19] and in assay [10] was “inactive” throughout. Moreover, the Potency entry in [11], in assay [12], in assay [13], in [14] and in [15] was “inactive” in each case. The Potency in assay [2] was 27 µM (active) and 68.6 µM (active); in [6], “inactive and 51.3 µM (active)”.
As for `O=C(Nc1ccccc1SSc1ccccc1NC(=O)c1ccccc1)c1ccccc1`, the Potency in [1] was 6.14 µM (active) and 6.11 µM (active); in assay [2] it was 4.88 µM (active) and 6.11 µM (active). The Potency result in assay [3], in assay [4], in [5], in assay [20], in [6] and in assay [7] was “inactive” each time. The Potency result in assay [8], in assay [9], in [16], in assay [17], in assay [18] and in assay [19] was “inactive” in each case. Besides, the Potency result in [12], in [13], in assay [14] and in [15] was “inactive” throughout.
